Data reported in PubChem BioAssay AID624273 (Broad Institute, 2012).
Hit rate of the full screen: of about 1,000 compounds, about 230 (23%) were called active. Another 1% or so got no clear call; they are omitted. The rule behind the calls is not given here. The list shows a part of the results. Measured potencies and affinities stand elsewhere.

What follows are compounds tested against Long-chain-fatty-acid--AMP ligase FadD28 (Mycobacterium tuberculosis (strain ATCC 25618 / H37Rv)) (UniProt P9WQ59) (assay: inhibitors of FadD28 bisubstrate probe binding, dose response, biochemical, fluorescence polarization, cherry-pick (AID 624273)). Details: series mostly up to 50 µM; activity change, negative = inhibition: at the top concentration.
Chain of Long-chain-fatty-acid--AMP ligase FadD28 (Mycobacterium tuberculosis (strain ATCC 25618 / H37Rv)) (P9WQ59 whole entry, looked up): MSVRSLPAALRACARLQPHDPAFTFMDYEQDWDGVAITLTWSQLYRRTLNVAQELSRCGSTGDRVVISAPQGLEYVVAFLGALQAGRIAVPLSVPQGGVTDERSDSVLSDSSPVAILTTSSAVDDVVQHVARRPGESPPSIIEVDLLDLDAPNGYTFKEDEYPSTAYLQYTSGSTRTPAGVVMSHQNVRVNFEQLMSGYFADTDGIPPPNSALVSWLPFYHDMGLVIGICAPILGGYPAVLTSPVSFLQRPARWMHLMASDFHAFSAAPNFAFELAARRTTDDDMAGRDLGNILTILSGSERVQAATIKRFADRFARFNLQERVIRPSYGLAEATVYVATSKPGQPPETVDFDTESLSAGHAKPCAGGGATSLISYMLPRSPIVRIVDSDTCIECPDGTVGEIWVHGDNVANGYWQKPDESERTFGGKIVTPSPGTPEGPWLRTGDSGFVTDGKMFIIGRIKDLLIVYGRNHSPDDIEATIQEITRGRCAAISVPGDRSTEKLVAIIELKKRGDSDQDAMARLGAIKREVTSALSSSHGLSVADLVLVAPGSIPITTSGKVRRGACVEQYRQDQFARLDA

Compound | activity change, negative = inhibition
NNC(=O)C1CCCn2c1nc1sc3c(c1c2=O)CCCC3 (configuration not stated) | -7.35% (inactive)
Cc1ccc(CSCCNC(=O)c2ccc(NS(C)(=O)=O)cc2)cc1 | -12.2% (inactive)
COc1ccc(CCNC(=O)c2ccc(CNS(=O)(=O)c3cccc(Cl)c3)cc2)cc1OC | -1.17% (inactive)
COc1ccc(CNC(=O)c2ccc(Cl)c(S(=O)(=O)N3CCCCCC3)c2)cc1 | -7.77% (inactive)
Cc1ccc(C(=O)NCCSCc2ccc(Cl)cc2Cl)cc1[N+](=O)[O-] | -2.77% (inactive)
Cc1ccc(CSCCNC(=O)/C=C/c2ccccc2Cl)cc1 | -13.4% (inactive)
O=C(CSc1ccc(Cl)cc1)N1CCOCC1 | 1.82% (inactive)
COc1ccc(C(=O)NCCSCc2ccc(C)cc2)cc1 | -10.5% (inactive)
Brc1ccc(Sc2cnc3ccccc3n2)cc1 | -1% (inactive)
C=CCSc1nnc2nc3c(nn12)c1cc(C)ccc1n3CC=C | -36.9% (inactive)
COc1ccc(C(=O)Nc2ccc(C)cn2)cc1S(=O)(=O)N1CCCc2ccccc21 | -17.2% (inactive)
COc1ccc(CCNC(=O)c2ccc(CNS(=O)(=O)c3ccc(C(C)(C)C)cc3)cc2)cc1OC | 0.258% (inactive)
COc1ccc(C(=O)NCc2ccc(C)cc2)cc1S(=O)(=O)N1CCCc2ccccc21 | -7.77% (inactive)
COC(=O)CC1C(=O)NCCN1C(=O)c1ccc(S(=O)(=O)N2CCOCC2)cc1 (configuration not stated) | -10.9% (inactive)
CC1(c2ccc(OC(F)F)cc2)NC(=O)N(CC(=O)NC2CCCC2)C1=O (configuration not stated) | -0.482% (inactive)
CC(C)CCNc1nc(N2CCCC2)c2c(c1C#N)CCN(C)C2 | -0.029% (inactive)
CN(c1ccccc1)S(=O)(=O)c1ccc(NC(=O)CC(=O)c2ccccc2)cc1 | -34.3% (inactive)
CCN(CC)S(=O)(=O)c1cc(NC(=O)c2cc([N+](=O)[O-])ccc2N2CCOCC2)ccc1C | -15.9% (inactive)
Cc1ccc(NC(=O)c2cc([N+](=O)[O-])ccc2N2CCOCC2)cc1C | -2.08% (inactive)
O=C(CCNC(=O)c1ccc([N+](=O)[O-])cc1)Nc1ccccc1N1CCOCC1 | -4.24% (inactive)
O=C(NNC(=O)c1ccc(Cl)c([N+](=O)[O-])c1)c1ccncc1 | -10.7% (inactive)
O=C1C=C(O)CC(c2ccco2)C1 (configuration not stated) | -7.71% (inactive)
CC(=O)C1=C(C)NC(SCC(=O)c2ccc(F)cc2)=C(C#N)C1c1ccco1 (configuration not stated) | -5.91% (inactive)
COc1ccc(NC(=O)Nc2ccc3c(c2)C(=O)N([C@H](C)CO)C[C@H](C)[C@@H](CN(C)S(=O)(=O)c2ccc(OC)cc2)O3)cc1 | -11.8% (inactive)
CCN(CC)CCCNC(=O)C1c2ccccc2C(=O)N(C)C1c1ccc(OC)cc1 (configuration not stated) | -2.58% (inactive)
COc1ccc(/C(N)=N/OC(=O)c2c(-c3ccccc3Cl)noc2C)cc1OC | 3.19% (inactive)

Compound | activity change, negative = inhibition
O=C1/C(=C\c2cc([N+](=O)[O-])ccc2O)SC(=S)N1Cc1ccc(Cl)cc1 | 28.8% (inactive)
CCOc1cc(/C=C2\SC(=O)N(CC(=O)Nc3ccccc3F)C2=O)cc([N+](=O)[O-])c1O | -1.31% (inactive)
O=C(CNC(=O)c1nc[nH]c1C(=O)NCC(=O)OCc1ccccc1)OCc1ccccc1 | 0.27% (inactive)
COc1ccc(OC)c2[nH]c(=O)c(CCNS(=O)(=O)c3ccc(Cl)cc3)cc12 | 5.06% (inactive)
Cc1cccc(C(=O)NCC(=O)OCc2nc(N)nc(Nc3ccccc3C)n2)c1 | -1.16% (inactive)
O=C(O)CCCc1nc(-c2ccccc2)no1 | -7.19% (inactive)
CCOc1cc(/C=C2\N=C(SC)SC2=O)cc([N+](=O)[O-])c1OC(C)=O | -16.8% (inactive)
CCC(C)OC(=O)C1=C(C)NC(=O)CC1c1ccccc1OC (configuration not stated) | 0.946% (inactive)
Cc1ccc(/C=C/C(=O)C2C(=O)c3ccccc3C2=O)cc1 | -16.1% (inactive)
Cc1noc(C)c1C(=O)NCc1ccccc1Br | -4.75% (inactive)
O=C(NNC1CC(=O)N(c2ccc(Br)cc2)C1=O)c1cccnc1 (configuration not stated) | -1.93% (inactive)
O=C(O)c1ccc(N=C2SCC(=O)N2Cc2ccccc2)cc1 | 5.24% (inactive)
O=C1CC(C(=O)Nc2ccc(Br)cc2)S/C(=N\N=C\c2ccco2)N1 (configuration not stated) | -8.99% (inactive)
CN(C)S(=O)(=O)c1cc(NC(=O)CSc2ncc(C(F)(F)F)cc2Cl)ccc1Cl | -11% (inactive)
COc1cccc(NC(=S)/C(=C(\[O-])c2cc(C)n(-c3ccccc3F)c2C)[n+]2ccc(N(C)C)cc2)c1 | -2.5% (inactive)
O=C(c1cc2cc(Cl)ccc2[nH]1)N1CCCCC1 | -3.96% (inactive)
C/C(=N\N=C(/N)SC1CC(=O)N(c2ccc(Br)cc2)C1=O)c1cccs1 (configuration not stated) | -5.05% (inactive)
CCN(CC)c1ccc(/C=N/NC(=O)Cc2cccs2)c(O)c1 | -14.5% (inactive)
C[C@H](CO)N1C[C@H](C)[C@H](CN(C)S(=O)(=O)c2cccs2)Oc2ccc(NC(=O)Nc3ccc4c(c3)OCO4)cc2CC1=O | -15.2% (inactive)
Cc1ccc(-n2ncc3c(=O)[nH]c(SCC(=O)N4CC(=O)Nc5ccccc54)nc32)cc1 | 5.97% (inactive)
O=C(Cc1ccccc1[N+](=O)[O-])OCC(=O)c1c[nH]c2ccccc12 | -2.76% (inactive)
COc1ccc(S(=O)(=O)NCC2CCCN(Cc3cn(C)nc3C)C2)cc1 (configuration not stated) | -3.69% (inactive)
O=C(Cn1cc2c(n1)CCCC2)Nc1cc(-c2cccc(Cl)c2)no1 | 9.38% (inactive)
CCCCOc1[nH]c2nc(-c3ccco3)n(Cc3ccco3)c(=N)c2c1C#N | -9.05% (inactive)
COc1ccc(-c2nc3ccccc3c(=O)n2CCCN2CCOCC2)cc1 | -2.72% (inactive)
COC(=O)c1sc(NC(C)=O)c(C(=O)OC)c1C | -0.91% (inactive)
